Test results reported in PubChem BioAssay.
Activity calls are given as the source filed them. Unless noted, the rule behind the calls is not given here.

What was measured:
[1] = HepG2 liver cancer cell viability effects, profiling panel, resazurin fluorescence, 24 h, PK04 Diversity Set (AID 1172); conditions: higher = more signal
[2] = basal S. cerevisiae growth modulation, no modifier, primary screen, OD600, strain BY4716, 24 h, basal condition (AID 1173); conditions: OD600, 24 h, higher = more signal, called active from +8 up or from −8 down
[3] = MM1S myeloma cell viability, profiling panel, resazurin fluorescence, basal, 24 h, PK04 Diversity Set (AID 1174); conditions: higher = more signal, called active from +8 up or from −8 down;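 note: MM1S multiple myeloma cell line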
[4] = target: Dihydroorotate dehydrogenase (quinone), mitochondrial (Plasmodium falciparum (isolate 3D7)) (UniProt Q08210); assay: PfDHODH enzyme inhibitors, primary screen, biochemical, C-terminal His tag, absorbance 600 nm (AID 1175); conditions: DCIP absorbance 600 nm, higher = more signal, called active from +8 up or from −8 down;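 note: recombinant parasite enzyme with a five histidine tag at its C terminus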
[5] = P. aeruginosa biofilm formation inhibitors, primary screen, strain PAO1, LB-PBS medium, absorbance 600 nm (AID 1176); conditions: P. aeruginosa PAO1 growth/biofilm, A600, 12 h; higher = more signal
[6] = S. cerevisiae RM11-1a growth modifiers, primary screen, strain RM11-1a, OD600, basal, 24 h (AID 1177); conditions: OD600, 24 h, higher = more signal, called active from +8 up or from −8 down;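 note: cultures grown under basal conditions with no added stressor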
[7] = E. coli acrAB mutant growth effects, primary screen, E. coli filamentation inducers, strain DRC39, OD650, 24 h (AID 1178); conditions: higher = more signal, called active from +8 up or from −8 down;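 note: growth measured as culture turbidity by optical density at 650 nm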
[8] = E. coli acrAB mutant growth effects, primary screen, E. coli filamentation inducers, strain DRC39, OD650, 48 h (AID 1179);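 note: screen aims at cell division blockers that make cells filament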; conditions: E. coli DRC39 delta-acrAB growth, higher = more signal, called active from +8 up or from −8 down
[9] = RPMI8226 myeloma cell viability, profiling panel, resazurin fluorescence, basal, 24 h, PK04 Diversity Set (AID 1180); conditions: higher = more signal;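 note: RPMI8826 multiple myeloma cell line at 5000 cells per well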
[10] = target: E3 ubiquitin-protein ligase XIAP (Homo sapiens) (UniProt P98170); assay: XIAP binders, primary screen, biophysical, small-molecule microarray, fluorescence 635 nm (AID 1181); conditions: small-molecule microarray binding, higher = more signal;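 note: score merges 667 nm emission and signal to noise over triplicate slides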
[11] = tested on: XIP peptide (Xip251-270) binding; assay: small-molecule binders of XIP peptide, primary screen, biochemical, small-molecule microarray, fluorescence 635/667 nm, 0.1 µg/mL protein (AID 1182); conditions: fluorescent protein binding, 635 nm, higher = more signal, called active from +8 up or from −8 down
XIP peptide (Xip251-270) = assay: small-molecule binders of XIP peptide, primary screen, biochemical, small-molecule microarray, fluorescence 635/667 nm, 0.5 µg/mL protein (AID 1183); conditions: small-molecule microarray binding, fluorescence 635 nm; higher = more signal
[12] = Plasmodium falciparum growth inhibition, primary screen, strain 3D7, DAPI fluorescence, 100 nL (AID 1184);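 note: parasites grown inside human red blood cells in medium with human serum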; conditions: P. falciparum 3D7 growth, 3 d, higher = more signal
[13] = target: Homeobox protein Hox-A13 (Mus musculus) (UniProt Q62424); assay: inhibitors of HoxA13-DNA binding, primary screen, biochemical, fluorescence polarization, labeled oligonucleotide (AID 1185); conditions: 15 min, higher = more signal, called active from +8 up or from −8 down
[14] = inhibitors of hydroxyurea-induced Chk1 phosphorylation, primary screen, imaging, HeLa, phospho-Chk1 antibody, percent positive cells (AID 1186); conditions: hydroxyurea-induced phospho-Chk1 immunofluorescence imaging, higher = more signal
[15] = inhibitors of hydroxyurea-induced Chk1 phosphorylation, primary screen, imaging, HeLa, phospho-Chk1 nuclear intensity (AID 1187); conditions: hydroxyurea-induced phospho-Chk1 immunofluorescence imaging, higher = more signal

Sequence of E3 ubiquitin-protein ligase XIAP (Homo sapiens) (P98170 whole entry, looked up): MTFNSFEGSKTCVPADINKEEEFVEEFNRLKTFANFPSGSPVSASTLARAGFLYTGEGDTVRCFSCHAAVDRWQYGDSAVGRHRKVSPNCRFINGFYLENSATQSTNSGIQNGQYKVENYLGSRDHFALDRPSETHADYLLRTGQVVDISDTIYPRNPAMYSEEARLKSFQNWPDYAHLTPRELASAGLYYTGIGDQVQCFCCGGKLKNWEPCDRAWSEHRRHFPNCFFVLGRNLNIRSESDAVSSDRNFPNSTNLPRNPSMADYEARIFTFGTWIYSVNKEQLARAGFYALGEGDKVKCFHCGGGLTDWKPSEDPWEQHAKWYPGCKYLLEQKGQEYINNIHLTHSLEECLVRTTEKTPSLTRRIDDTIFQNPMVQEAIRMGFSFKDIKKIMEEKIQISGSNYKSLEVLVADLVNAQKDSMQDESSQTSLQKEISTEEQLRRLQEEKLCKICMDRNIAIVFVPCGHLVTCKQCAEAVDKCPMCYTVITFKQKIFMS
Sequence of Dihydroorotate dehydrogenase (quinone), mitochondrial (Plasmodium falciparum (isolate 3D7)) (Q08210 whole entry, looked up): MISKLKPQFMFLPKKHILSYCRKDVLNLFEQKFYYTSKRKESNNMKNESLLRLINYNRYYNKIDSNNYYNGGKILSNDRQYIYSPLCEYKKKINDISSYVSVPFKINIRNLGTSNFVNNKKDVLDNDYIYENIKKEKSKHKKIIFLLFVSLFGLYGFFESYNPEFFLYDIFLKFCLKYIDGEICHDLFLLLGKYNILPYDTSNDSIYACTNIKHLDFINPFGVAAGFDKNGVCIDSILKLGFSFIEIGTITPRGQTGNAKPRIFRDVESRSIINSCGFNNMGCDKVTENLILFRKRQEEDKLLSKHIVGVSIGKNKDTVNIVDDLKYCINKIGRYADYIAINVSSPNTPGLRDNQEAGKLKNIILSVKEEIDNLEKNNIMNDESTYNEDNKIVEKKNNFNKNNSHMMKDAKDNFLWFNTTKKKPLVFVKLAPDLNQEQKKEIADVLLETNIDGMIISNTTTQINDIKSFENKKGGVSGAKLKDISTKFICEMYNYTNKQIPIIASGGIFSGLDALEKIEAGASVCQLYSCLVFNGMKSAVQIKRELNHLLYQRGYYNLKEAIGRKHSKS
Sequence of Homeobox protein Hox-A13 (Mus musculus) (Q62424 whole entry, looked up): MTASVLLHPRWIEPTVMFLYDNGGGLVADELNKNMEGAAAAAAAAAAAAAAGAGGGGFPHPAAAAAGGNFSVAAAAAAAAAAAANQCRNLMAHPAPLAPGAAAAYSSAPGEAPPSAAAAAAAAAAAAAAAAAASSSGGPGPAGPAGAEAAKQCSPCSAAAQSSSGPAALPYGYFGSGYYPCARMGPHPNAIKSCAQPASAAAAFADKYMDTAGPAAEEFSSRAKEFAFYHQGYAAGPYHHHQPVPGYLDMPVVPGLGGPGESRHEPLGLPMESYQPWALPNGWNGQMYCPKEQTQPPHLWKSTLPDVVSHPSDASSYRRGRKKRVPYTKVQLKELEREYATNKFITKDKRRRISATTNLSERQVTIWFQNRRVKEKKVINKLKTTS

Row | Structure (SMILES) | z-score [1] | z-score [2] | z-score [3] | composite z-score [4] | z-score [5] | z-score [6] | z-score [7] | z-score [8] | z-score [9] | composite z-score [10] | composite z-score [11] | composite z-score (XIP peptide (Xip251-270)) | z-score [12] | z-score [13] | z-score [14] | z-score [15]
1 | COc1ccc(CCNC(=O)[C@@]2(c3ccc([N+](=O)[O-])cc3)CC(=O)N(CC34CC5CC(CC(C5)C3)C4)[C@@H]2c2ccc(CO)cc2)cc1 | -1.86 | -0.125 (inactive) | -2.58 (inactive) | 0.682 (inactive) | 1.61 (inactive) | 0.526 (inactive) | -0.226 (inactive) | -0.281 (inactive) | -2.81 | 0.0073 | 0.349 (inactive) | 0.735 | -1.79 | -2.31 (inactive) | -0.42 (inactive) | -0.458 (inactive)
2 | O=C1OCCC/C=C\[C@H]2OC34C=CCN(Cn5nnc6ccccc65)C(=O)[C@H]3N(CCCCCO)C(=O)[C@@H]4C12 (some centres undefined) | 0.502 | -0.419 (inactive) | 0.812 (inactive) | -1.01 (inactive) | 0.193 (inactive) | -0.564 (inactive) | 0.376 (inactive) | -0.0083 (inactive) | 0.692 | 0.178 | 0.145 (inactive) | 0.545 | 0.961 | -4.39 (inactive) | 0.812 (inactive) | 0.888 (inactive)
3 | C=C(COC)C(=O)CC[C@H](OC(C)=O)c1cccc(OCCO)c1 | -1.32 | -0.764 (inactive) | -0.854 (inactive) | -0.859 (inactive) | -0.73 (inactive) | -0.496 (inactive) | -1.03 (inactive) | -0.639 (inactive) | -1.27 | 0.0346 | 0.623 (inactive) | -0.762 | -2.3 | -4.76 (inactive) | 0.305 (inactive) | -0.0656 (inactive)
4 | CCCNC(=O)[C@@]1(c2ccc([N+](=O)[O-])cc2)CC(=O)N(CC23CC4CC(CC(C4)C2)C3)[C@@H]1c1ccc(CO)cc1 | -1.8 | 1.07 (inactive) | -3.32 (inactive) | -0.225 (inactive) | 0.416 (inactive) | 1.05 (inactive) | -0.421 (inactive) | -0.391 (inactive) | -3.71 | 0.182 | 0.462 (inactive) | 0.424 | 0.0816 | -4.89 (inactive) | -0.29 (inactive) | -0.683 (inactive)
5 | COC(=O)[C@@]1(Cc2ccccc2)[C@H]2c3cc(C(=O)N4CCCC4)n(Cc4ccc(C)o4)c3C[C@H]2CN1C(=O)c1ccccc1 | -1.59 | 0.476 (inactive) | -1.5 (inactive) | -0.376 (inactive) | 0.399 (inactive) | -0.219 (inactive) | -0.691 (inactive) | -0.471 (inactive) | -2.47 | 0.0632 | 1.04 (inactive) | 0.814 | -1.11 | -4.62 (inactive) | 0.56 (inactive) | 0.421 (inactive)
6 | CCOC(=O)C[C@H]1[C@H](OC(=O)c2ccccc2-c2ccccc2)[C@@H](NC(=O)Cc2ccc(OC)cc2)c2cc(OCCCO)ccc2N1C(=O)c1ccccc1 | -0.532 | 0.728 (inactive) | -0.275 (inactive) | 0.542 (inactive) | -0.0461 (inactive) | 0.799 (inactive) | -0.672 (inactive) | -0.79 (inactive) | -0.155 | 0.123 | 0.277 (inactive) | 0.127 | -1.6 | -3.88 (inactive) | 0.422 (inactive) | 0.137 (inactive)
7 | CC(=O)NCCCC[C@@H]1NC(=O)[C@@H]2C[C@H](C(=O)NCCCCCCNC(=O)CS)[C@H](c3ccc(O)cc3)N2C1=O | 0.107 | -0.688 (inactive) | -0.568 (inactive) | -0.344 (inactive) | -0.434 (inactive) | 0.208 (inactive) | -0.356 (inactive) | -0.214 (inactive) | -0.763 | -0.0773 | 0.757 (inactive) | 0.596 | 0.648 | -5.16 (inactive) | 0.34 (inactive) | 0.0918 (inactive)
8 | O=C(CS)NCCCCCCNC(=O)[C@@H]1C[C@@H]2C(=O)N3CCC[C@H]3C(=O)N2[C@@H]1c1ccc(O)cc1 | -0.564 | 0.784 (inactive) | 0.357 (inactive) | 0.586 (inactive) | -0.158 (inactive) | 1.24 (inactive) | -0.0727 (inactive) | -0.313 (inactive) | -0.449 | 0.0153 | 0.689 (inactive) | 0.422 | 0.331 | -3.65 (inactive) | -0.0018 (inactive) | 0.499 (inactive)
9 | C=CCC(OC(C)=O)[C@@H]1[C@@H](N(Cc2cccc3ccccc23)C(=O)c2cccc3ccccc23)c2cc(OCCCO)ccc2N1C(=O)c1ccc2ccccc2n1 (some centres undefined) | -0.0111 | -0.337 (inactive) | -0.388 (inactive) | -0.747 (inactive) | -0.334 (inactive) | -0.929 (inactive) | 0.854 (inactive) | 0.424 (inactive) | -0.0685 | -0.124 | 0.376 (inactive) | 0.343 | -1.29 | -2.11 (inactive) | 0.316 (inactive) | 0.545 (inactive)
